# Screens from PubChem BioAssay.
# PTHR1 ag – activates the human parathyroid hormone receptor PTHR1; Q03431; HEK293 GP2 PTHR1 cells, GloSensor cAMP luminescence, 1 h; Potency, µM (top dose mostly 115 µM), inactives show at the highest dose activation, actives largely listed as activators; actives 0.075% (n = 410,000); also: potency is read from the fitted curve at half-maximal effect; nearly all actives have a fitted effect of over 55% in size
#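 HEK-293-derived GP2 cells expressing PTHR1 and a GloSensor cAMP reporter, 3,000/well, plated overnight, given luciferin plus IBMX (each 0.5 mM as added) for 1 h at 37 °C, then compound for 1 h at 37 °C. Luminescence was read after 15 min at room temperature.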
# RXFP1 antag – antagonists of human relaxin receptor RXFP1; Q9HBX9; HEK293-RXFP1, relaxin-stimulated cAMP HTRF, 30 min; hits give low values; activity change, negative = inhibition, % at 57.5 µM; actives 0.59% (n = 350,000); AID 1259400;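 active = activity change of -60% or lower, but not beyond a set lower limit; inconclusive = change between -60% and -40%, or beyond the set limit; inactive = change above -40%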; also: % is scaled to controls: 0 for no effect and ±100 for the full control effect
# TSHR antag – blocks TSH signaling through the human TSH receptor; P16473; TSHR-expressing cells, TSH-stimulated cAMP HTRF, 2 h; hits give low values; activity change, negative = inhibition, % at 11.5 µM; actives 0.2% (n = 330,000);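 active = activity change below a set negative limit, meaning inhibition stronger than a set level, cut at about -70% in these data; inconclusive = activity change between two set negative limits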; also: % is scaled to controls: 0 for no effect and ±100 for the full control effect
#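 Freshly harvested TSHR cells receive pin-tooled compound, then EC80 TSH at 4nM final. After 2 hours at 37 deg C, antibody in lysis buffer and cAMP-d2 are added; 30 minutes at ambient temperature precede the HTRF read.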
# NPSR antag – antagonists of human neuropeptide S receptor cAMP signaling; actives 1% (n = 220,000); Q6W5P4; Potency, µM (titrated, usually from 38.3 µM), without a hit: at the top dose activity change, negative = inhibition, hits mostly inhibitors; CHO-NPSR cells, cAMP TR-FRET, antagonist mode; also: potency is read from the fitted curve at half-maximal effect; % is scaled to controls: 0 for no effect and ±100 for the full control effect; nearly all actives have a fitted effect of over 50% in size
# Target sequence (Q6W5P4 whole entry, looked up): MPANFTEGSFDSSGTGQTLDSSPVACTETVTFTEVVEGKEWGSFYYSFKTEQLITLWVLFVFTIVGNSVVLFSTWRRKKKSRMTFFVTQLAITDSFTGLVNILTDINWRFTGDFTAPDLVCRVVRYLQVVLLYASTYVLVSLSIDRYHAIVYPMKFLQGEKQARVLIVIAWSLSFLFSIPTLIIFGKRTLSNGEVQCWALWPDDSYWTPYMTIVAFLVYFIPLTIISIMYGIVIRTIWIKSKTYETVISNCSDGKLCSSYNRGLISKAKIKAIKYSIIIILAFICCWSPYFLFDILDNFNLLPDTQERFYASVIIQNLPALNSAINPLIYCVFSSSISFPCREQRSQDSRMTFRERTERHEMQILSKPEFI
# HEK293 tox – cytotoxicity in counter-screen for GLP-1R inverse agonists; HEK293 cAMP-luciferase reporter cells, luminescence, 24 h; Potency, µM (titrated, usually from 38.3 µM), for the others: at the highest dose activity change, negative = inhibition, hits mostly inhibitors; actives 0.13% (n = 410,000); AID 624418;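 also: loss of luciferase light is scored as toxicity; potency is read from the fitted curve at half-maximal effect; % is scaled to controls: 0 for no effect and ±100 for the full control effect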
#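 A 23 nL compound transfer followed 12 hours of cell culture at 37 deg C; exposure then lasted 24 hr. Luciferase assay detection reagent was dispensed and plates read for luminescence after a 12 min room-temperature wait.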
# RXFP1 ag – activates the human relaxin receptor RXFP1. Q9HBX9. HEK293T-RXFP1 cAMP TR-FRET, 30 min; response scale: percent of porcine relaxin response, buffer zero. Potency, µM (doses to about 57.5 µM), without a hit: at the top dose activation, most hits filed as activators. actives 0.3% (n = 370,000). AID 2676; also: potency is read from the fitted curve at half-maximal effect; % is scaled to controls: 0 for no effect and ±100 for the full control effect; nearly all actives have a fitted effect of over 60% in size
#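 cAMP rise read by TR-FRET after 30 min, 37C compound exposure (up to 58 uM) in RXFP1-transfected HEK293 cells with Ro 20174 present. EC50 from Hill-equation fits, with 29 nM porcine relaxin as 100% and buffer as basal.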
# Starred values were filed as active, the others as inactive; i = inactive; ? = inconclusive; / = not tested or not shown; ! = repeats disagree; [ ] = dose if it differs, or a comment. This is one part of a sample in which hits are shown more often than they occur. Unless noted, calls follow the shape of the dose curve; as a rule, active = well fitted curve in the direction sought with a large enough effect; inconclusive = small, poorly fitted or top-dose-only effect, or another doubt; inactive = no such curve, though single readings can be large; an effect the other way counts as inactive or inconclusive.
SMILES,PTHR1 ag,RXFP1 antag,TSHR antag,NPSR antag,HEK293 tox,RXFP1 ag
O=[N+]([O-])c1ccc(NN=Cc2cccc(O)c2)nc1,-22%,-7,/,/,-17%,/
CCC1=Nc2cc(C(=O)NC3CCCC3)ccc2Sc2ccc(Cl)cc21,12%,-16,/,/,?,4%
Cc1c(N2C(=O)/C(=C/c3ccc(N(C)C)cc3)N(C)C2=S)c(=O)n(-c2ccccc2)n1C,i,-1,/,/,5.6µM*,/
Cc1ccc(-c2c(C(=O)Nc3ccccc3C)c(C)[nH]c(=S)c2C#N)o1,-25%,-2,2,-19%,1%,28µM*
CCOc1ccccc1NC(=O)c1nc(S(=O)(=O)Cc2ccccc2)ncc1Cl,-49%,-23,-75*,/,-24%,2%
CCOC(=O)Nc1ccc2c(c1)C(=NO)c1ccccc1-2,-9%,?,/,/,-39%,/
O=C1c2ccccc2-c2onc3ccc(NCc4ccco4)c1c23,-33%,/,-27,?,11µM*,-3%
CC1CCC(C(C)C)C(OC(=O)C2=C3c4ccccc4S(=O)(=O)N3CC2)C1 (stereo not drawn),-21%[57.5 µM],-9,-4,10µM*,-7%,2%
COc1ccc(C2c3c(ncn(CCN4CCOCC4)c3=N)Oc3ccc4ccccc4c32)cc1OC (stereo not drawn),-11%,-1,-19,1µM*,-39%,1%
COc1ccccc1C1CCN(C(=O)c2ccc(C(C)(C)C)cc2)CC1,-11%,-90*,-6,/,-3%,-1%
COc1cccc(CNC(=O)CCCSc2ccccc2)c1,i,-4,6,/,-25%,-1%
CC(=O)N[C@@H](Cc1ccc(O)cc1)CN1C(N)=NC[C@@H]1CC(C)C,-11%,/,4,/,?,-1%
COc1ccccc1OCC(=O)N1CCC(c2nc3ccccc3o2)CC1,i,-20,/,/,-7%,0%
COCCNC(=O)/C(C#N)=C/c1cccc(NC(=O)c2ccccc2Cl)c1,-1%,?,1,2%,-4%,-1%
CN(C)CC(C(=O)c1ccccc1)c1ccccc1 (stereo not drawn),-28%,/,-20,-22%[46.1 µM],8.9µM*,1%
O=C(O)CCn1ccc2cc(S(=O)(=O)N3CCCCC3)ccc21,8%,-18,/,/,0%,-1%
CCN(CC(=O)Nc1ccccc1C(F)(F)F)C(=O)c1oc2c(Cl)cccc2c1C,-15%,-1,1,/,13%,2%
CCN(CC)CCNC(=O)c1ccc2c(=O)n3nc(Nc4cccc(Cl)c4C)sc3nc2c1,?,3,/,/,-25%,?
CCCOc1ccc(/C=C2\SC(=S)N(CC3CCCO3)C2=O)cc1 (stereo not drawn),i,-14,11,-18%,7%,5%
CCOc1cc(-c2ccc(OC(=O)c3ccccc3F)cc2)cc(=O)c2c(C)oc(C)c12,-34%,-97*,/,/,-4%,-2%
O=C(NCC(c1ccccc1)c1ccccc1)c1nn(-c2ccccc2Cl)nc1CO,-12%,-66*,/,/,-13%,1%
Cc1ccccc1-c1nc(CS(=O)CC(=O)NCc2ccccn2)c(C)o1 (stereo not drawn),i,5,2,/,0%,-4%
NC(=O)C1CCN(c2nc(-c3ccccc3[N+](=O)[O-])cs2)CC1,/,/,-1,/,/,/
CC(C)Oc1ccc(C(CCN)C2CCCCC2)cc1 (stereo not drawn),-9%,-75*,-3,/,?,0%
O=C(CSc1nnc(CNC(=O)c2ccco2)o1)Nc1ccc(F)cc1,-19%,-4,3,/,2%,0%
CCCCN1C(=O)C(CC(=O)NCCCCc2ccccc2)CC(C(=O)N2CCCCCC2)=C1C (stereo not drawn),-29%,/,/,/,-13%,/
C=CCOc1cc(Cl)ccc1C(=O)NCCN(CC)CC,/,-11,/,/,/,/
O=[N+]([O-])c1ccc(C=NNC(=S)Nc2ccc(F)cc2)cc1,i,-21,/,/,?,/
